Data published in PubChem BioAssay (NCATS).
Results filed as inconclusive are left out. Activity calls are given as the source filed them. The call rests on the fitted dose curve.
On the % scale 0 is the no-effect control and ±100 the full control effect.

Experiment: Primary qHTS for inhibitors of MERS-S pseudo-typed particle cell entry (AID 1479149); further: nearly all actives have a fitted effect of over 60% in size
Settings: MERS-S pseudotyped particle entry, luciferase; series mostly up to 57.1 µM; activity change, negative = inhibition: at the top concentration
With CCCCOC(=O)c1ccc(N)cc1 the “outcome” value was “inactive”. For CCCCC(CC)COC(=O)c1ccccc1O (configuration not stated), the “outcome” value was “inactive”. With CCOc1cc(CC(=O)N[C@@H](CC(C)C)c2ccccc2N2CCCCC2)ccc1C(=O)O the “outcome” value was “inactive”. In the case of CN(C)C(=O)COC(=O)Cc1ccc(OC(=O)c2ccc(N=C(N)N)cc2)cc1, the “activity change, negative = inhibition” value is reported as -13.1% (inactive). For C[C@](O)(CS(=O)(=O)c1ccc(F)cc1)C(=O)Nc1ccc(C#N)c(C(F)(F)F)c1, the “outcome” value was “inactive”. For CC(=O)NC[C@H]1CN(c2ccc(N3CCOCC3)c(F)c2)C(=O)O1, the “activity change, negative = inhibition” value was 1.51% (inactive). In the case of COC(=O)c1cc(Cl)ccc1NS(=O)(=O)C(F)(F)F, the “activity change, negative = inhibition” value is reported as -0.0953% (inactive). For c1ccc2sc(SSc3nc4ccccc4s3)nc2c1, the “outcome” value was “inactive [at 26.4 µM]”. With CC(C)COC(=O)c1ccc(N)cc1 the “outcome” value was “inactive”. With CCOC(=O)Oc1ccc(CCNC(=O)[C@H](CCSC)NC(C)=O)cc1OC(=O)OCC the “outcome” value was “inactive”. In the case of O=P(O)(O)C(O)(Cn1ccnc1)P(=O)(O)O, the “outcome” value is reported as “inactive”. In the case of CC(=O)N=c1sc(S(N)(=O)=O)nn1C, the “activity change, negative = inhibition” value is reported as -15.2% (inactive). For CCCCCCCCCCCCCCCC(=O)OC(C)C, the “outcome” value was “inactive”. For CCCC(=O)O[C@]1(C(=O)CO)CC[C@H]2[C@@H]3CCC4=CC(=O)CC[C@]4(C)[C@H]3[C@@H](O)C[C@@]21C, the “outcome” value was “inactive”. With CCCC(=O)O[C@]1(C(=O)COC(=O)CC)CC[C@H]2[C@@H]3CCC4=CC(=O)CC[C@]4(C)[C@H]3[C@@H](O)C[C@@]21C the “outcome” value was “inactive [at 26.4 µM]”. With CCCc1nc(C(C)(C)O)c(C(=O)OCc2oc(=O)oc2C)n1Cc1ccc(-c2ccccc2-c2nn[nH]n2)cc1 the “outcome” value was “inactive”. With Cc1ccc(C(=O)C(=O)O)cc1C the “outcome” value was “inactive”. For Nc1nc2[nH]cc(CCc3ccc(C(=O)N[C@@H](CCC(=O)O)C(=O)O)cc3)c2c(=O)[nH]1, the “outcome” value was “inactive”. With O=C(COCCOCCOCC(=O)Nc1c(I)cc(I)c(C(=O)O)c1I)Nc1c(I)cc(I)c(C(=O)O)c1I the “outcome” value was “inactive”. For CC(C)(C)NCC(O)COc1cccc2c1C[C@H](O)[C@H](O)C2 (some centres not stated), the “outcome” value was “inactive”. For CN[C@@H]1[C@H](O)[C@H](NC)[C@H]2O[C@@]3(O)C(=O)C[C@@H](C)O[C@H]3O[C@@H]2[C@H]1O, the “outcome” value was “inactive”. In the case of C#CCN[C@@H]1CCc2ccccc21, the “activity change, negative = inhibition” value is reported as -3.96% (inactive). In the case of C/C(=N\O)[C@@H](C)NCC(C)(C)CN[C@H](C)/C(C)=N/O, the “outcome” value is reported as “inactive”. In the case of CC(=O)CC(c1ccc([N+](=O)[O-])cc1)c1c(O)c2ccccc2oc1=O (configuration not stated), the “outcome” value is reported as “inactive”. For C[N+](C)(C)CCOC(N)=O, the “activity change, negative = inhibition” value was -2.05% (inactive). For CC[N+](C)(CC)CCOC(=O)C1c2ccccc2Oc2ccccc21, the “activity change, negative = inhibition” value was 0.799% (inactive). With C/C(=C(\CCO)SS/C(CCO)=C(\C)N(C=O)Cc1cnc(C)nc1N)N(C=O)Cc1cnc(C)nc1N the “outcome” value was “inactive”. With CN1[C@@H]2CC(OC(=O)[C@H](CO)c3ccccc3)C[C@H]1[C@@H]1O[C@@H]12 (some centres not stated) the “outcome” value was “inactive”. For O=C(O)Cc1cccc2ccccc12, the “outcome” value was “inactive”. In the case of CCC(=O)c1c(O)cc(O)cc1O, the “outcome” value is reported as “inactive”. For NCCCCCC(=O)O, the “activity change, negative = inhibition” value was 4.38% (inactive). For O=c1oc2ccccc2c(O)c1Cc1c(O)c2ccccc2oc1=O, the “activity change, negative = inhibition” value was 3.39% (inactive).
